# Data published in PubChem BioAssay (NCATS).
# Results filed as inconclusive are left out. A call without a number means that no potency is given here. Unmarked numbers belong to inactive results. Active and inactive are the calls of the source. Calls come from the whole dose curve; as a rule, active = well fitted curve in the direction sought with a large enough effect; inconclusive = small, poorly fitted or top-dose-only effect, or another doubt; inactive = no such curve, though single readings can be large; an effect the other way counts as inactive or inconclusive. Where a SMILES comes first, the peptide text is derived from it.
# Assays:
# [1] = P-glycoprotein substrates identified in KB-3-1 adenocarcinoma cell line, qHTS therapeutic library screen (AID 1346986); note: nearly all actives have a fitted effect of over 60% in size
# Summary of the method: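 KB-3-1 parental cells and P-gp-overexpressing KB-8-5-11 (colchicine omitted during assay) plated at 500 cells/well, dosed in dose-response, incubated 72 h at 37 degree C. CellTiter-Glo luminescence read; KB-8-5-11 also tested with tariquidar.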
# [2] = P-glycoprotein substrates identified in KB-8-5-11 adenocarcinoma cell line, qHTS therapeutic library screen (AID 1346987); note: nearly all actives have a fitted effect of over 65% in size; for activity change, negative = cytotoxicity: series mostly up to about 44 µM
# Summary of the method: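 P-gp-mediated resistance screen: KB-8-5-11 cells treated 72 h with compounds in dose-response. CellTiter-Glo viability.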
smiles,measurement,setting,value
C=C1C(=O)OC2CC(COC(=O)C(C)C)=C(C(C)CCCOC(C)=O)[C@@H](OC(C)=O)C12 (stereo partly drawn),Potency,[1],inactive
same,Potency,[2],inactive
CC1CCC2(C(=O)OC3OC(CO)C(O)C(O)C3O)CCC3(C)C(=CCC4C5(C)CCC(O)C(C)(CO)C5CCC43C)C2C1(C)O (stereo not drawn),Potency,[1],inactive
same,Potency,[2],inactive
CC1CC(=O)[C@]2(O)C(C(=O)OCCc3ccc(O)cc3)=CO[C@@H](O[C@@H]3O[C@H](CO)[C@@H](O)[C@H](O)[C@H]3O)[C@H]12 (stereo partly drawn),Potency,[1],inactive
same,Potency,[2],inactive
CC1(C)CC[C@]2(C(=O)O)CC[C@]3(C)C(=CCC4[C@@]5(C)C[C@@H](O)[C@H](O)[C@@](C)(CO)C5[C@H](O)C[C@]43C)[C@@H]2C1 (stereo partly drawn),Potency,[1],inactive
same,Potency,[2],inactive
CC(C)C1NC(=O)CNC(=O)C2CCCN2C(=O)C(Cc2c[nH]c3ccccc23)NC(=O)CNC(=O)C(Cc2ccc(O)cc2)NC(=O)CNC1=O (stereo not drawn) (cyclo(GVGYGWP); configuration not given here),Potency,[1],inactive
same,Potency,[2],inactive
CC(C)C1NC(=O)C(CC2(O)c3ccccc3N3C(=O)C(Cc4ccccc4)NC32)NC1=O (stereo not drawn),Potency,[1],inactive
same,Potency,[2],inactive
C/C=C(\C)C(=O)OC[C@H]1O[C@H](O[C@H]2O[C@H](CO)[C@@H](O)[C@H](O)[C@H]2O[C@@H]2O[C@H](CO)[C@@H](O)[C@H](O)[C@H]2O)[C@H](O[C@@H]2O[C@H](CO)[C@@H](O)[C@H](O)[C@H]2O)[C@@H](O)[C@@H]1O,Potency,[1],inactive
same,Potency,[2],inactive
C=CC(C)(C)C12Nc3c(ccc4c3OC(C)(C)C=C4)C1(O)CC1C(=O)N3CCCC3C(=O)N12 (stereo not drawn),Potency,[1],inactive
same,Potency,[2],inactive
C[C@]1(C2CCCC2)Cc2cc(OCC(=O)O)c(Cl)c(Cl)c2C1=O,Potency,[1],inactive
same,Potency,[2],inactive
C=C(C)[C@@H]1CC[C@]2(C(=O)O)CC[C@]3(C)C(CCC4[C@]5(C)C(CC[C@]43C)C(C)(C)[C@@H](O)[C@@H]5C(=O)O)C12 (stereo partly drawn),Potency,[1],inactive
same,Potency,[2],inactive
CC(=O)O[C@@H]1[C@@H](O)[C@H](C)O[C@@H](O[C@H]2[C@@H]3C=CO[C@@H](O[C@@H]4O[C@H](CO)[C@@H](O)[C@H](O)[C@H]4OC(C)=O)[C@@H]3[C@@]3(CO)O[C@@H]23)[C@@H]1OC(=O)/C=C/c1ccc(O)cc1,Potency,[1],inactive
same,Potency,[2],inactive
NC(Cc1c[nH]c2ccc(O)cc12)C(=O)O (stereo not drawn),Potency,[1],inactive
same,Potency,[2],inactive
O=C(O)[C@H](Cc1ccccc1)Oc1ccc(-c2ccccc2)cc1,Potency,[1],inactive
same,Potency,[2],inactive
C[C@]1(OC(=O)/C=C\c2ccc(O)cc2)C[C@@H](O)[C@]2(O)C=CO[C@@H](O[C@@H]3O[C@H](CO)[C@@H](O)[C@H](O)[C@H]3O)C12 (stereo partly drawn),Potency,[1],inactive
same,Potency,[2],inactive
CSCC1OC(n2cnc3c(N)ncnc32)C(O)C1O (stereo not drawn),Potency,[1],inactive
same,Potency,[2],inactive
C=C1CCC2C(C)(C(=O)O)CCCC2(C)C1CC/C(C)=C\CO (stereo not drawn),Potency,[1],inactive
same,Potency,[2],inactive
CC(C)CC(=O)NCCn1cc(C(=O)O)c(=O)cc1C(O)c1ccccc1 (stereo not drawn),Potency,[1],inactive
same,Potency,[2],inactive
Cc1occc(=O)c1O[C@@H]1O[C@H](COC(=O)CC(C)(O)CC(=O)O)[C@@H](O)[C@H](O)[C@H]1O (stereo partly drawn),Potency,[1],inactive
same,Potency,[2],inactive
CC(=O)O[C@H]1[C@H](O[C@H]2CC[C@]34C[C@]35CC[C@]3(C)[C@@H]([C@@]6(C)CC[C@@H](C(C)(C)O)O6)[C@@H](O)C[C@@]3(C)[C@@H]5C[C@H](O[C@@H]3O[C@H](CO)[C@@H](O)[C@H](O)[C@H]3O)[C@H]4C2(C)C)OC[C@@H](OC(C)=O)[C@@H]1O,Potency,[1],inactive
same,Potency,[2],inactive
CC(=O)c1[nH]cc(CCC(=O)O)c1CC(=O)O,Potency,[1],inactive
same,Potency,[2],inactive
CC1=C[C@H](O)[C@H]2C(C)(C)CCC[C@]2(C)[C@@]1(O)CO,Potency,[1],inactive
same,Potency,[2],inactive
O=C(C[C@@H]1C(C(=O)O)=CO[C@@H](O[C@@H]2O[C@H](CO)[C@@H](O)[C@H](O)[C@H]2O)/C1=C\CO)OCCc1ccc(O)cc1,Potency,[1],inactive
same,Potency,[2],inactive
COc1cccc(OC)c1-c1ccc(C[C@H](NC(=O)c2c(Cl)cccc2Cl)C(=O)O)cc1,Potency,[1],inactive
same,Potency,[2],inactive
CC(=O)OC1C(CO)OC(O[C@H]2[C@H](OC(=O)[C@]34CCC(C)(C)C[C@H]3C3=CCC5[C@@]6(C)CC[C@H](O[C@@H]7O[C@H](C(=O)O)[C@@H](O)[C@H](O[C@@H]8OC[C@@H](O)[C@H](O)[C@H]8O)[C@H]7O[C@@H]7O[C@H](CO)[C@H](O)[C@H](O)[C@H]7O)[C@@](C)(C=O)C6CC[C@@]5(C)[C@]3(C)C[C@H]4O)O[C@H](C)[C@H](OC3OC(C)C(OC4OCC(O)C(O)C4O)C(O)C3O)[C@@H]2O)C(O)C1O (stereo partly drawn),outcome,[1],inactive [at 9.29 µM]
same,"activity change, negative = cytotoxicity",[2],1.85% [at 9.29 µM]
CC/C=C/C(O)C(O)C1=C(C)C(=O)C2(O1)C(=O)NC(OC)(C(=O)c1ccccc1)C2O (stereo not drawn),Potency,[1],inactive
same,Potency,[2],inactive
OC[C@H]1O[C@@H](OCc2ccccc2)[C@H](O[C@@H]2OC[C@@H](O)[C@H](O)[C@H]2O)[C@@H](O)[C@@H]1O,Potency,[1],inactive
same,Potency,[2],inactive
CC(C/C=C/C(C)(C)O)C1CCC(C)(O)C(O)C1 (stereo not drawn),Potency,[1],inactive
same,Potency,[2],inactive
C=C[C@H]1[C@H](O[C@@H]2O[C@H](CO)[C@@H](O)[C@H](O)[C@H]2O)OC=C(C(=O)OC)[C@H]1CC=O,Potency,[1],inactive
same,Potency,[2],inactive
Cc1oc(S(=O)(=O)N2CCCCC2)cc1NC(=O)Nc1ccccc1,Potency,[1],inactive
same,Potency,[2],inactive
C/C=C(\C)C(=O)O[C@H]1C=CC(=O)O[C@H]1/C=C/[C@H](O)[C@@H](C)O,Potency,[1],inactive
same,Potency,[2],inactive
CC1(C)CC[C@]2(C(=O)O[C@@H]3O[C@H](CO)[C@@H](O)[C@H](O)[C@H]3O)CC[C@]3(C)C(=CCC4[C@@]5(C)CC[C@H](O[C@@H]6O[C@H](C(=O)O)[C@@H](O[C@@H]7O[C@H](CO)[C@@H](O)[C@H](O)[C@H]7O)[C@H](O)[C@H]6O)C(C)(C)C5CC[C@]43C)C2C1 (stereo partly drawn),outcome,[1],inactive [at 9.29 µM]
same,outcome,[2],inactive [at 9.29 µM]
C=CCC1=C[C@]2(OC)[C@H](C)[C@@H](c3ccc(OC)c(OC)c3)O[C@]2(OC)CC1=O,Potency,[1],inactive
same,Potency,[2],inactive
Cc1cc(CNC(=O)c2cc(C(=O)NCc3ccc(F)c(C)c3)ncn2)ccc1F,Potency,[1],inactive
same,Potency,[2],inactive
O=C(O[C@H]1[C@H](Oc2ccc(O)cc2CO)O[C@H](CO)[C@@H](O)[C@@H]1O)c1ccccc1,Potency,[1],inactive
same,Potency,[2],inactive
CC1(C)O[C@H]2CC(=O)OC[C@@]23C1=C(O)C(=O)[C@]1(C)C3CC[C@@]2(C)[C@H](c3ccoc3)OC(=O)[C@H]3O[C@]321 (stereo partly drawn),Potency,[1],inactive
same,Potency,[2],inactive
C=C1CC[C@H]2[C@@](C)(CCC(O)[C@@]2(C)CO)[C@@H]1/C=C/C(=C\C(=O)O)C(=O)O (stereo partly drawn),Potency,[1],inactive
same,Potency,[2],inactive
C/C(=C\CCC1(C)C2CC3C(C2)C31C)C(=O)O (stereo not drawn),Potency,[1],inactive
same,Potency,[2],inactive
Cc1onc(-c2c(Cl)cccc2Cl)c1CC(=O)NCc1ccc(OCC(F)(F)F)nc1,Potency,[1],inactive
same,Potency,[2],inactive
COC(=O)C1=COC(OC2OC(CO)C(O)C(O)C2O)C2C(C)CC(=O)C12O (stereo not drawn),Potency,[1],inactive
same,Potency,[2],inactive
COc1cc2nc(=NC(=O)c3cccnc3)n3c(c2cc1OC)NCC3,Potency,[1],inactive
same,Potency,[2],inactive
C=C1C(O)CC2C(C(=O)O)=COC(O[C@@H]3O[C@H](COC(=O)c4ccc(O)cc4)[C@@H](O)[C@H](O)[C@H]3O)C12 (stereo partly drawn),Potency,[1],inactive
same,Potency,[2],inactive
CC1=C2C(=O)C=C(CO)C2[C@H]2OC(=O)[C@H](C)[C@@H]2[C@@H](OC(=O)Cc2ccc(O)cc2)C1 (stereo partly drawn),Potency,[1],inactive
same,Potency,[2],inactive
CCCC1=CC2=C(CO1)C(=O)C(C)(O)C(OC(=O)c1c(C)cc(OC)cc1O)C2 (stereo not drawn),Potency,[1],inactive
same,Potency,[2],inactive
C=C1CC23CC(=O)C4C(CO)(CO)CCCC4(C)C2CCC1C3 (stereo not drawn),Potency,[1],inactive
same,Potency,[2],inactive
CC1(C)COC(=O)[C@@H]1O[C@@H]1O[C@H](CO)[C@@H](O)[C@H](O)[C@H]1O,Potency,[1],inactive
same,Potency,[2],inactive
CC1(C)CC[C@]2(C(=O)O[C@@H]3O[C@H](CO[C@@H]4O[C@H](CO)[C@@H](O)[C@H](O)[C@H]4O)[C@@H](O)[C@H](O[C@@H]4O[C@H](CO)[C@@H](O)[C@H](O)[C@H]4O)[C@H]3O)CC[C@]3(C)C(=CCC4[C@@]5(C)CC[C@H](O[C@@H]6OC[C@@H](O)[C@H](O)[C@H]6O)[C@@](C)(C(=O)O)C5CC[C@]43C)[C@@H]2C1 (stereo partly drawn),outcome,[1],inactive [at 9.29 µM]
same,"activity change, negative = cytotoxicity",[2],2.51% [at 9.29 µM]
C[C@H]1CC[C@@]2(OC1)O[C@H]1CC3C4CC[C@H]5C[C@@H](O[C@@H]6O[C@H](CO)[C@H](O[C@@H]7O[C@H](CO)[C@@H](O)[C@H](O[C@@H]8OC[C@@H](O)[C@H](O)[C@H]8O)[C@H]7O[C@@H]7O[C@H](CO)[C@@H](O)[C@H](O)[C@H]7O)[C@H](O)[C@H]6O)[C@H](O)C[C@]5(C)C4=CC(=O)[C@]3(C)[C@H]1[C@@H]2C (stereo partly drawn),outcome,[1],inactive [at 9.29 µM]
same,"activity change, negative = cytotoxicity",[2],4.95% [at 9.29 µM]
C[C@H]1CC[C@@]2(OC1)O[C@H]1CC3C4CC[C@H]5C[C@@H](O)CC[C@]5(C)C4CC(=O)[C@]3(C)[C@H]1[C@@H]2C (stereo partly drawn),Potency,[1],inactive
same,Potency,[2],inactive
CC1=C(CC/C(C)=C/C(=O)O)[C@@]2(C)CCCC(C)(C)C2CC1=O (stereo partly drawn),Potency,[1],inactive
same,Potency,[2],inactive
CC1(C)CC2C(O)C3=C(CC(C)(O)C2C1)C(=O)OC3 (stereo not drawn),Potency,[1],inactive
same,Potency,[2],inactive
CC(NC(=O)[C@H](Cc1ccccc1)NC(=O)OCc1ccccc1)C(=O)CF (stereo partly drawn),Potency,[1],inactive
same,Potency,[2],inactive
CC1CC(O)/C=C/C(O)/C=C\C(=O)O1 (stereo not drawn),Potency,[1],inactive
same,Potency,[2],inactive
COc1cc(C(=O)OCC2=CCC3C(C(=O)O)=COC(O[C@@H]4O[C@H](CO)[C@@H](O)[C@H](O)[C@H]4O)C23)ccc1O (stereo partly drawn),Potency,[1],inactive
same,Potency,[2],inactive
Cc1cn(-c2cc(NC(=O)c3ccc(C)c(Nc4nccc(-c5cnccn5)n4)c3)cc(C(F)(F)F)c2)cn1,Potency,[1],inactive
same,Potency,[2],inactive
